Among the data in ChEMBL document CHEMBL3988442, “University of Dundee, Small-Polar-MMV Screening Library” (2021) are Percent Effect values, retold here.

Parameters in all cases: scale not given: direction of the effect not stated beside the values
For assay [1], the target named is Protein translocase subunit SecA (Escherichia coli (strain K12)) (UniProt P10408). Put plainly: Assay to Identify E. coli SecA ATPase Inhibitors. The assay is classed as functional. Conditions: 30 µM.
Assay [2] deals with T1, Ubiquitin-activating enzyme e1, putative (Leishmania donovani (strain BPK282A1)) (UniProt E9BSI1).
T1 sequence (whole entry): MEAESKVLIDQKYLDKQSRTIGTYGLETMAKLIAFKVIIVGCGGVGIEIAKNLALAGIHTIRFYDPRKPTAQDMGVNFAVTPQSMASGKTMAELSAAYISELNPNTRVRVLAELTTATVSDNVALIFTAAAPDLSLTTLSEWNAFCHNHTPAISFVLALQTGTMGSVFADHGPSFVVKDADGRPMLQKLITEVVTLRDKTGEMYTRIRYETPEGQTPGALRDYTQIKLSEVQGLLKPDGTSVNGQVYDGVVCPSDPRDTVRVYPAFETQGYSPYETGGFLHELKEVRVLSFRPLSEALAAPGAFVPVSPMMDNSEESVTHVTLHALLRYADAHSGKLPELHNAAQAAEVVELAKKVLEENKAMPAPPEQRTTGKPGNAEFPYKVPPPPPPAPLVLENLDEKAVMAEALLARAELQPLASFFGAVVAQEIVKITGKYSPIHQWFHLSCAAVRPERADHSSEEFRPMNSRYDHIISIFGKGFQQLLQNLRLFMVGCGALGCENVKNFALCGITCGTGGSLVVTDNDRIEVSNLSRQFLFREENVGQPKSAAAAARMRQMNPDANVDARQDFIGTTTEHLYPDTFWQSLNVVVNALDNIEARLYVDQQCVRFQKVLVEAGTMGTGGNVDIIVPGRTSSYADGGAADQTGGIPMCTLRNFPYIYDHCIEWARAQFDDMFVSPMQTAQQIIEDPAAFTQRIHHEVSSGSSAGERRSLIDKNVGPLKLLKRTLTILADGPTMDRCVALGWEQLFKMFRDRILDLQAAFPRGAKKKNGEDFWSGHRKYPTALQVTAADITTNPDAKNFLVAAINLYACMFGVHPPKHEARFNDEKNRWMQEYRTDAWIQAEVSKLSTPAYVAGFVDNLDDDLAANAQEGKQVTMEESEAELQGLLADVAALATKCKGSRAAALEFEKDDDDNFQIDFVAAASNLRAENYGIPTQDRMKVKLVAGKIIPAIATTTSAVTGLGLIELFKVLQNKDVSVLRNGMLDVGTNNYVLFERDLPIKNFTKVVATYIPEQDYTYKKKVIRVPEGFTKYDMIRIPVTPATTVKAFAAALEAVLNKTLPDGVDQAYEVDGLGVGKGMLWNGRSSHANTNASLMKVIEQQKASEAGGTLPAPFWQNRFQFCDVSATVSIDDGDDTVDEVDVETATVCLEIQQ
Put plainly: Leishmania donovani Ubiquitin Activating Enzyme (LdE1). The assay is classed as functional. To be noted: 30 µM.

Assay [3] concerns the target AMP-activated protein kinase, AMPK (Homo sapiens) (UniProt P54646+O43741+P54619+Q9UGJ0+Q9Y478+Q13131+Q9UGI9). Put plainly: AMP-dependent Kinase enzyme assay. An in vitro enzyme assay that detects ADP turnover that is directly proportional to AMPK activity. This uses naive AMPK that is activated during the assay with MK-8722. The assay is classed as functional. Conditions: 30 µM.

Assay [4] concerns the target Sialic acid-binding Ig-like lectin 9 (Homo sapiens) (UniProt Q9Y336). Put plainly: Hs-Siglec9 ALPHAscreen SOP 20170721. To be noted: 10 µM. Background: In Alpha technology, singlet oxygen from a donor bead excites a nearby acceptor bead.
The next assay relates to Trypanosoma cruzi. Put plainly: Trypanosoma cruzi phosphomannomutase and mannose-1-phosphate guanylyltransferase assay. The assay is classed as functional. To be noted: 10 µM.
The target of assay [5] is T2, Arginase-2, mitochondrial (Homo sapiens) (UniProt P78540).
T2 sequence (whole entry): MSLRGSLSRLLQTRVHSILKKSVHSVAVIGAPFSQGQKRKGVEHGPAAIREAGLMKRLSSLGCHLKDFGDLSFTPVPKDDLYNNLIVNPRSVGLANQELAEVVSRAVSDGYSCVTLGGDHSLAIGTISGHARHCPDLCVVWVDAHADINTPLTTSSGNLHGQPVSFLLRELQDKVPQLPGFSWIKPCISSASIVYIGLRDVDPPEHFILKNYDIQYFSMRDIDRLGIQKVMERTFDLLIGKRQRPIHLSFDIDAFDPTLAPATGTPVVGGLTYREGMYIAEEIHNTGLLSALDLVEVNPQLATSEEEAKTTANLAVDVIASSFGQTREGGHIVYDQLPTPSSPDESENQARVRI
Put plainly: in vitro enzyme assay to detect the production of urea directly proportional to the activity of Arginase II. Further: in the data most compounds retested in dose-response had high values. The assay is classed as functional. To be noted: 33.3 µM.

The target in assay [6] is T3, Proteasome subunit beta (Trypanosoma cruzi) (UniProt O96673).
T3 sequence (whole entry): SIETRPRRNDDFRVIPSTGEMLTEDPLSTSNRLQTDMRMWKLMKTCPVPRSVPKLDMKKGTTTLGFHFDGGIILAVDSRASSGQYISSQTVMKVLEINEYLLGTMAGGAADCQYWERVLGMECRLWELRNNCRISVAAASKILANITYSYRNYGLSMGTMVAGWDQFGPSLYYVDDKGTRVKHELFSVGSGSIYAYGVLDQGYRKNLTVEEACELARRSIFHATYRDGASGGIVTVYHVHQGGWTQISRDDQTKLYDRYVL
Put plainly: Trypanosoma cruzi proteasome chymotrypsin-like activity (TcProtChymo) assay. Further: in the data most compounds retested in dose-response had high values. The assay is classed as functional. To be noted: 9.37 µM.

For the next assay, the species on record is Homo sapiens. Put plainly: To identify inhibition of the IFN signalling (Jak-Stat) pathway via expression of an eGFP reporter gene under the control of an IFN-stimulated response element (ISRE) containing MxA promoter. The assay is classed as functional. To be noted: 30 µM.
Assay [7] concerns the target T4, Tyrosyl-tRNA synthetase, putative (Trypanosoma cruzi (strain CL Brener)) (UniProt Q4DSP6).
T4 sequence (whole entry): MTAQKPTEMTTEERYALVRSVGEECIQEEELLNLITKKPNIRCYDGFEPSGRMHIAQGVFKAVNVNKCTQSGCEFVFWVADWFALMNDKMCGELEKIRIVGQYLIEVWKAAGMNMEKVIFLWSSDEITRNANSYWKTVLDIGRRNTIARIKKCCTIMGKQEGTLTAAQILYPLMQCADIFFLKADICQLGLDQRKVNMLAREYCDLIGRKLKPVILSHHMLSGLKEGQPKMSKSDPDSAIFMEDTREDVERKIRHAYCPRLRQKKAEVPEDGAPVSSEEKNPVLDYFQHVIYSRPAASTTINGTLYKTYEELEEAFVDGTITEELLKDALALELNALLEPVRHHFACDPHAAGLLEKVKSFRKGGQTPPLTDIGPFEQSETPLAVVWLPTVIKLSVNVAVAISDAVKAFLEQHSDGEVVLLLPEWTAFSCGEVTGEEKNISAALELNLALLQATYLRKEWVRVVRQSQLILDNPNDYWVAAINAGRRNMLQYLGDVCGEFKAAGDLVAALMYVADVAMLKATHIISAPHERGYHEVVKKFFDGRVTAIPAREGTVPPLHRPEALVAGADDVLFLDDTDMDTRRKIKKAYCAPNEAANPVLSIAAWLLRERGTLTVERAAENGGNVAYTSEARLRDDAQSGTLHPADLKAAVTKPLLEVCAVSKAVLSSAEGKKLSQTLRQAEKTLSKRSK
Put plainly: Trypanosoma cruzi tyrosyl tRNA synthetase (TcYRS) _High Tyrosine SOP. Further: in the data most compounds retested in dose-response had high values. The assay is classed as functional. To be noted: 30 µM.

Assay [8] concerns the target T4, Tyrosyl-tRNA synthetase, putative (Trypanosoma cruzi (strain CL Brener)). Put plainly: Trypanosoma cruzi tyrosyl tRNA synthetase (TcYRS) SOP. The assay is classed as functional. To be noted: 30 µM.
Assay [9] concerns the target Chromo domain-containing protein 1 (Saccharomyces cerevisiae (strain ATCC 204508 / S288c) (Baker's yeast)) (UniProt P32657). Put plainly: ScCHD-1 Enzyme Inhibition Assay. Further: in the data most compounds retested in dose-response had high values. The assay is classed as functional. To be noted: 30 µM.

For some of these results: Results with a measured potency or affinity are listed apart.

Chromo domain-containing protein 1 (Saccharomyces cerevisiae (strain ATCC 204508 / S288c) (Baker's yeast)), sequence (P32657 whole entry, the tested form may be a part): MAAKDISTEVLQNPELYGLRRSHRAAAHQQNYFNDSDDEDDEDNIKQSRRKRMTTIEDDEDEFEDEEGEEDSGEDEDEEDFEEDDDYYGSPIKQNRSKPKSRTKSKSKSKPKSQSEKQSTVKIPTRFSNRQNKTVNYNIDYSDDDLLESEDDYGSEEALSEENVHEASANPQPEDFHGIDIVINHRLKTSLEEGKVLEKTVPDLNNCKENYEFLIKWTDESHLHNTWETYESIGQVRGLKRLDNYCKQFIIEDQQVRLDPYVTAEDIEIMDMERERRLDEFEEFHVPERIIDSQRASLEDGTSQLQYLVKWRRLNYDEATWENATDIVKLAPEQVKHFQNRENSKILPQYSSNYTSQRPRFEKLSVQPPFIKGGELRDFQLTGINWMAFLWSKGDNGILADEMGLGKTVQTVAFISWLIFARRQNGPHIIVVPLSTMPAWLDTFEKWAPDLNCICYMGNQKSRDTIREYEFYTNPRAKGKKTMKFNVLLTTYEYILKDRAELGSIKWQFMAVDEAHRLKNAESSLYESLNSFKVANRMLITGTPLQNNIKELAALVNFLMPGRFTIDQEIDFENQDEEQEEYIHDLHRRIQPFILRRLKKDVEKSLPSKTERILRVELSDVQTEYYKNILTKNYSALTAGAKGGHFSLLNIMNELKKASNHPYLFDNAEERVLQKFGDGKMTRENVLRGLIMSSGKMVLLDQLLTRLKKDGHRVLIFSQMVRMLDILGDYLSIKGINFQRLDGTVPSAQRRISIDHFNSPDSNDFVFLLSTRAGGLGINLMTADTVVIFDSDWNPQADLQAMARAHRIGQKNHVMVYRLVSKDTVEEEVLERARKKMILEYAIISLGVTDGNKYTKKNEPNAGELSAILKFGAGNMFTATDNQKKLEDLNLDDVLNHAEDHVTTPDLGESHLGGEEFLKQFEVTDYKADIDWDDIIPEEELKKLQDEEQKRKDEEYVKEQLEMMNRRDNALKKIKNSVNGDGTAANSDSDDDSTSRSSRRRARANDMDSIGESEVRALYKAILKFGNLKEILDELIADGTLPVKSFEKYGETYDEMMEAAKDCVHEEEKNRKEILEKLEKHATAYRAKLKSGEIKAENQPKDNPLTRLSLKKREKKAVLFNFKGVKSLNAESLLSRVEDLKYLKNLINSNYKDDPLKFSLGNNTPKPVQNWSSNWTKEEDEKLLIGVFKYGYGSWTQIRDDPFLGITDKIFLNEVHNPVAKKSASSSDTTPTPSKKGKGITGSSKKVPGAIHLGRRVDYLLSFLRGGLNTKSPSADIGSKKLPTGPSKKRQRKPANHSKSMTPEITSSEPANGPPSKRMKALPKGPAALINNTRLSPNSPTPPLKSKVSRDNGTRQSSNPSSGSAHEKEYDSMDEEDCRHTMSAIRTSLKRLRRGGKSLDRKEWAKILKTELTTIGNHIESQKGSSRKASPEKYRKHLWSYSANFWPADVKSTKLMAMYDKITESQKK
Protein translocase subunit SecA (Escherichia coli (strain K12)), sequence (P10408 whole entry): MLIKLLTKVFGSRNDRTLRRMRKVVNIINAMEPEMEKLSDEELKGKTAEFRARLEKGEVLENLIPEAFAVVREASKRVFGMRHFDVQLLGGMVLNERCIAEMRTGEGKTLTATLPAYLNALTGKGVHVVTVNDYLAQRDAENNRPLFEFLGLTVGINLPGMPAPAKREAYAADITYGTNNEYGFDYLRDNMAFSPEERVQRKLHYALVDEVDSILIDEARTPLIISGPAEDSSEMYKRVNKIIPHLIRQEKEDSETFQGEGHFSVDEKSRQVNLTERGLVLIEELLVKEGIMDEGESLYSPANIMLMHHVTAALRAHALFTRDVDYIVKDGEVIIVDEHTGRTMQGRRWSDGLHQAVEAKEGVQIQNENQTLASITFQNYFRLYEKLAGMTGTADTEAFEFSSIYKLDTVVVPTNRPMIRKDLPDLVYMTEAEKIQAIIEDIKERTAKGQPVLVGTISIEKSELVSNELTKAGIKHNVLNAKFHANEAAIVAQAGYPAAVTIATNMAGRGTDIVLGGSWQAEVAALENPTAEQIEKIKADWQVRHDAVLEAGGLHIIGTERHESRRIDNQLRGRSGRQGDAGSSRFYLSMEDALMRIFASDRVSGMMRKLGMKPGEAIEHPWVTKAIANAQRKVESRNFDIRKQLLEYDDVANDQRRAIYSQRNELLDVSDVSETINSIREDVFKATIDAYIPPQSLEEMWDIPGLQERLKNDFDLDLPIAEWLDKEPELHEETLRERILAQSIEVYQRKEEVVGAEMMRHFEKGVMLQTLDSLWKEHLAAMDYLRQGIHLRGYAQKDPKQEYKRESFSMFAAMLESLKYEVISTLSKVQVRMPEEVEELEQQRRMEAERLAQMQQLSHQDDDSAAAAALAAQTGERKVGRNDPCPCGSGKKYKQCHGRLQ
Sialic acid-binding Ig-like lectin 9 (Homo sapiens), sequence (Q9Y336 whole entry): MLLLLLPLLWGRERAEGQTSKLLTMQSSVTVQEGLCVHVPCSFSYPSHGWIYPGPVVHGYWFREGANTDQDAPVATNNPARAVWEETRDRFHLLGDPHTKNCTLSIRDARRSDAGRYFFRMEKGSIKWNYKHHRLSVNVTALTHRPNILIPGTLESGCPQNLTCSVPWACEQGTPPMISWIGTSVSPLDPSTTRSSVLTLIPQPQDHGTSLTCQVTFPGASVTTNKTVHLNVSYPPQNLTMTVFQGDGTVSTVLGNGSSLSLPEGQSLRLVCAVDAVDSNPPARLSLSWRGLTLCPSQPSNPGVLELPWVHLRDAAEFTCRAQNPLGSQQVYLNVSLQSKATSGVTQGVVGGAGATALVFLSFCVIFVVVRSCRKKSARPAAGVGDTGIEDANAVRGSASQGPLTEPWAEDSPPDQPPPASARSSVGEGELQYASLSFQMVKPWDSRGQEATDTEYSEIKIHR

As to `Cc1cnn(CC2CCCCN2Cc2noc(C3CC3)n2)c1` (stereo unspecified), the Percent Effect was -2.92% in assay [1]; 5.26% in assay [2]; 2.62% in assay [3]; 2.92% in assay [4]; 0% in the assay with Trypanosoma cruzi; 1.53% in assay [5]. For the same compound, the Percent Effect was 9.86% in assay [6]; 14.8% in the assay filed under Homo sapiens; 7.35% in [7]; 9.76% in assay [8]; -5.92% in assay [9].

`c1ccc2sc(CN3CCCC3c3noc(C4CC4)n3)nc2c1` (stereo unspecified): the Percent Effect in [1] is -2.02%; in assay [2], -13.5%; in assay [3], -1.08%; in assay [4], -2.6%; with Trypanosoma cruzi it was -2.88%; in assay [5] it was 0.185%. Also, the Percent Effect in assay [6] was determined as 0%; in the assay filed under Homo sapiens it was 9.41%; in assay [7], 8.91%; in assay [8], 23.2%; in [9], 6.83%.

For the compound `Cn1cc(CCNC(=O)NCc2nnc3n2CCC3)cn1`, the Percent Effect is -2.08% in assay [1]; 15.2% in assay [2]; -4.15% in [3]; 10.9% in assay [4]; -1.6% with Trypanosoma cruzi; 2.28% in assay [5]. Further, the Percent Effect is -0.573% in assay [6]; 4.78% in the assay listed under Homo sapiens; 1.48% in assay [7]; 16.5% in [8]; -6.44% in assay [9].

For the compound `CS(=O)(=O)c1ccc(CNC2CCCN(c3cccnn3)C2)cc1` (stereo unspecified), the Percent Effect was -2.48% in assay [1]; 18.2% in [2]; 4.4% in assay [3]; -0.526% in assay [4]; 0.686% with Trypanosoma cruzi; 6.53% in assay [5]. For the same compound, the Percent Effect is 12.5% in assay [6]; 9.14% in the assay listed under Homo sapiens; 8.57% in assay [7]; 21.2% in assay [8]; -19% in [9].

`Cn1c(C(=O)N2CCC(C(=O)N3CCCC3)CC2)c(Cl)c2ccccc21`: the Percent Effect is -4.1% in [1]; 5.33% in assay [2]; -1.92% in [3]; 6.11% in assay [4]; 2.82% with Trypanosoma cruzi; 2.6% in assay [5]. Also, the Percent Effect in assay [6] was 25.5%; in the assay filed under Homo sapiens, 0.0464%; in [7] it was 8.2%; in assay [8], 13.6%; in [9], -6.83%.

For the compound `COc1c(CNC(c2nccn2C)C(C)C)c(C)nn1C` (stereo unspecified), the Percent Effect was 1.37% in [1]; -5.26% in assay [2]; 0.924% in [3]; 13.8% in assay [4]; -2.07% in the assay with Trypanosoma cruzi; -2.68% in [5]. In addition, the Percent Effect in assay [6] was 2.84%; in the assay listed under Homo sapiens, -7.86%; in assay [7] it was 6.37%; in assay [8] it was 0%; in assay [9], 4.67%.

`Cc1cc(C(=O)N2CC[C@H](OCC3CC3)[C@@H]2Cc2cccnc2)no1`: the Percent Effect was -2.54% in assay [1]; 0% in [2]; 0.886% in [3]; -3.88% in assay [4]; 0.772% in the assay on Trypanosoma cruzi; -36.4% in [5]. Further, the Percent Effect in [6] is 4.79%; in the assay listed under Homo sapiens it was -3.71%; in assay [7] it was -1.04%; in assay [8], -2.5%; in assay [9], -5.62%.

Turning to `COc1c(CNCCNC(=O)c2ccc(C)cc2)c(C)nn1C`, the Percent Effect in assay [1] is -5.75%; in assay [2] it was 13.5%; in assay [3] it was -5.83%; in assay [4], 19.1%; in the assay on Trypanosoma cruzi, 6.96%; in [5] it was -2.4%. The Percent Effect in assay [6] was 5.57%; in the assay listed under Homo sapiens it was -9.3%; in assay [7], 7.92%; in assay [8] it was 28.1%; in assay [9], -7.35%.

For `CC(=O)N(Cc1noc(C)n1)C1CCN(Cc2ccccc2C#N)C1` (stereo unspecified), the Percent Effect in assay [1] was -1.89%; in [2] it was 3.8%; in assay [3], 1.41%; in [4], 1.68%; with Trypanosoma cruzi it was 1.74%; in assay [5], 5.38%. Also, the Percent Effect in assay [6] was 6.17%; in the assay filed under Homo sapiens it was -5.16%; in assay [7], 0%; in assay [8], 5.06%; in assay [9] it was 0.362%.

Turning to `CCn1cnnc1CNC(=O)c1cc(Cl)ccc1OC`, the Percent Effect in [1] is -2.18%; in assay [2] it was 8.86%; in assay [3], 8.8%; in [4], -1.08%; in the assay with Trypanosoma cruzi it was -2.56%; in [5] it was 3.66%. Besides, the Percent Effect was 11.2% in assay [6]; 7.84% in the assay listed under Homo sapiens; 9.38% in assay [7]; 15.2% in assay [8]; -11.8% in [9].

In the case of `O=C(c1cc2c(s1)CCC2)N1CCCCC1Cn1cccn1` (stereo unspecified), the Percent Effect is -4.04% in [1]; 10.8% in assay [2]; -1.14% in [3]; 3.35% in [4]; -5.11% with Trypanosoma cruzi; -3.88% in assay [5]. The Percent Effect is -0.539% in [6]; 2.18% in the assay filed under Homo sapiens; 4.95% in assay [7]; 6.1% in assay [8]; 1.75% in assay [9].
